Source: PubChem BioAssay (National Center for Advancing Translational Sciences (NCATS))
BRCA1 expr up: activators of BRCA1 expression. MCF7-BRCA1-FFLuc reporter, luminescence, 48 h; response scale: scaled: vehicle 0%, 10 µM genistein 100%. Potency, µM (highest dose often 46.1 µM), for the others: at the top dose activation, usual class: activators. 380,000 compounds, 1.1% hits. AID 624202; note: nearly all actives have a fitted effect of over 80% in size
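Luminescence from a BRCA1-driven firefly luciferase in MCF7 cells was the read-out, taken 15 min after substrate addition following 48 h compound exposure at 37 °C. Data were normalized to a 10 microM genistein control and DMSO vehicle.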
USP1 inh: blocks the human USP1/UAF1 deubiquitinase complex | recombinant USP1/UAF1, Ub-Rhodamine cleavage fluorescence | O94782 | 390,000 compounds, 0.23% hits | Potency, µM (titrated, usually from 57.1 µM), for the others: at the top dose activity change, negative = inhibition, most hits filed as inhibitors; note: % is set by controls: 0 for no effect and ±100 for the full control effect; nearly all actives have a fitted effect of over 60% in size
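USP1/UAF1 complex at 1 nM was preincubated with compound for 15 min at room temperature, then Ub-Rho substrate (150nM final) was added. Fluorescence (480/540 nm) was read kinetically, 6 reads every 60 seconds.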
EPAC1 antag: EPAC1 (human) antagonism; Potency, µM (titrated, usually from 115 µM), without a hit: at the highest dose activity change, negative = inhibition, actives largely listed as inhibitors; O95398; EPAC1 GEF assay, Rap1b-BODIPY-GDP exchange fluorescence; 360,000 compounds, 0.14% hits; AID 720709;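 note: plate controls were vehicle for no effect and positive control for full effect; nearly all actives have a fitted effect of over 50% in size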
EPAC1 agonist: activates human EPAC1 exchange factor; O95398; EPAC1 agonist qHTS, biochemical assay; response scale: 100% = response to 6.5 mM cAMP; Potency, µM (titrated, usually from 154 µM), without a hit: at the top dose activation, actives largely listed as activators; 360,000 compounds, 0.073% hits; note: nearly all actives have a fitted effect of over 60% in size
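Fluorescent GDP-exchange assay: 100 nM EPAC1 with 250 nM Rap1B preloaded with BODIPY-GDP and 50 uM GDP; compounds tested as concentration series, 5 min at room temperature, then read every 5 min for 30 min (ex 480/em 540 nm); normalized to 6.5 mM cAMP.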
EPAC2 ag: agonists of human EPAC2 (RAPGEF4); Q8WZA2; EPAC2 activation, biochemical qHTS; response scale: 100% = 6.5 mM cAMP response; Potency, µM (highest dose often 154 µM), without a hit: at the top dose activation, actives largely listed as activators; 360,000 compounds, 0.079% hits; note: nearly all actives have a fitted effect of over 50% in size
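Setup: EPAC2 100 nM, labeled Rap1B complex 250 nM, free GDP 50 uM. Compound titrations pinned in, brief spin, 5 min room temperature incubation. Kinetic fluorescence read over 30 min, normalized to 6.5 mM cAMP.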
EPAC2 antag: EPAC2 (human) antagonism | Q8WZA2 | EPAC2 GEF exchange of Rap1B-BODIPY-GDP, fluorescence | 360,000 compounds, 0.18% hits | Potency, µM (titrated, usually from 114 µM), for inactives: at the top dose activity, negative = inhibition, actives largely listed as inhibitors; note: % is set by controls: 0 for no effect and ±100 for the full control effect; nearly all actives have a fitted effect of over 45% in size
* hit, by the source's call; i = inactive; ? = inconclusive; . = no result given. This is a sample that favours compounds with a hit; in the whole collection about 1.4% have one here. Calls come from the whole dose curve; as a rule, active = well fitted curve in the direction sought with a large enough effect; inconclusive = small, poorly fitted or top-dose-only effect, or another doubt; inactive = no such curve, though single readings can be large; an effect the other way counts as inactive or inconclusive. Potency is the fitted concentration of half-maximal effect.

SMILES	BRCA1 expr up	USP1 inh	EPAC1 antag	EPAC1 agonist	EPAC2 ag	EPAC2 antag
O=C(O)c1cccc(-n2cccc2/C=C2/SC(=O)N(CC(=O)N3CCCC3)C2=O)c1	1%	-12%	-3%	-2%	-4%	4%
O=C1C(Cl)=C(NCC2CCCO2)C(=O)N1CCc1ccccc1 (stereo not given)	7.9µM*	-2%	-2%	6%	13%	-2%
O=C(O)c1ccc(N/N=C/c2cccc3nccnc23)cc1	13µM*	-21%	4%	-5%	-2%	-22%
CNc1ccccc1C(=O)OC(C)C(=O)Nc1ccc(Cl)cn1 (stereo not given)	-43%	-6%	-19%	20%	17%	-16%
N#Cc1c(-c2ccccc2)nc(SCC(=O)Nc2ccc(OC(F)(F)Cl)cc2)[nH]c1=O	8%	?	?	-5%	-6%	35µM*
CCCN(C(=O)c1cn(C)c(=O)c2cc(OC)c(OC)cc12)c1ccc(CC)cc1	.	0%	.	.	.	.
Nc1nonc1C(=O)N/N=C/c1ccc(Br)o1	-16%	-24%	11%	-3%	6%	1%
CCN(CC)c1ccc2cc(-c3nc(-c4ccc(OC)cc4)cs3)c(=O)oc2c1	-13%	i	231%	-86%	-381%	5.6µM*
CCOC(=O)C1(C#N)Cc2ccccc2C1	-2%	-9%	-5%	4%	5%	-5%
COCCCNc1c2c3c(cccc3[nH]c1=O)C(=O)c1ccccc1-2	-51%	4.5µM*	i	100µM*	100µM*	i
Cc1ccc2[nH]c(C)c(/C=C/c3cc[n+](C)cc3)c2c1	-50%	?	56%	?	?	43%
Cc1ccc(-c2cnc3cccnn23)cc1F	20%	.	-2%	1%	3%	-26%
COc1ccc(-c2coc3cc(O[C@@H]4O[C@H](CO)[C@@H](O)[C@H](O)[C@H]4O)ccc3c2=O)cc1	2.8µM*	-8%	-10%	-8%	5%	0%
O=C(COC(=O)CNC(=O)c1ccccc1)NC12CC3CC(CC(C3)C1)C2	-18%	?	-4%	3%	7%	3%
Cn1c(O)c(N=NC(=O)c2ccccc2O)c2ccccc21	43%	-15%	32µM*	2%	3%	-16%
O=C(CN1CCCCC1)Nc1cc(Cl)ccc1Oc1ccccc1	-28%	-19%	-5%	1%	2%	28µM*
C=CCn1c(-c2ccc(OC)cc2)nc2ccccc21	10µM*	-3%	4%	14%	-4%	3%
O=c1c2ccccc2ncn1CCCOc1ccccc1[N+](=O)[O-]	?	-9%	6%	0%	7%	6%
CC1CCCN(c2nc3ccsc3c(=O)s2)C1 (stereo not given)	13µM*	-7%	-14%	14%	4%	-1%
Clc1ccc(CON/C=N/c2ncnc3sccc23)cc1	-26%	-11%	-21%	18%	7.9µM*	-15%
Clc1ccc(-c2noc(CN3CCOCC3)n2)cc1	7.9µM*	-7%	9%	-2%	8%	6%
Cc1cccc(NC(=O)c2sc3nc4c(cc3c2N)CN(C(C)C)CC4)c1	.	-14%	.	.	.	.
COc1ccc(C(=O)CSC(=S)N2CCCCC2)cc1	3.2µM*	.	-4%	7%	13%	-12%
CC1CCc2sc(C(=O)NCc3ccccn3)cc2C1 (stereo not given)	11µM*	-17%	-6%	-2%	7%	14%
O=C(Cn1nnc(-c2ccccc2)n1)NCC(=O)Nc1ccc(F)c(F)c1F	-8%	-2%	-10%	-15%	-3%	-2%
COc1ccc(C(=O)Cc2cc3ccccc3oc2=O)cc1	4.5µM*	-12%	-3%	1%	3%	0%
C(=C\c1c[nH]c2ccccc12)/c1ccc2ccccc2n1	-1%	.	.	.	.	.
